Assay results as given in PubChem BioAssay.
Active and inactive are the calls of the source. Cut-off read from the data, not from the text of the source: active = inhibition above about 37%; inactive = the rest.

Test system: Hepatitis C virus NS3 helicase
Assay: HCV NS3 helicase inhibitors, primary screen, biochemical, fluorescence polarization, LOPAC1280 library (AID 687035)
Details: Purified HCV NS3 helicase, Cy5-dT15 ssDNA binding fluorescence polarization; stronger effect = higher value; concentration not given here

Question: CCCC(=O)NCCc1c2n(c3ccc(OC)cc13)CCCc1ccccc1-2 was tested. Which inhibition did it give?
Answer: 0% (inactive)

Question: For Cn1ccnc1, which inhibition is on record?
Answer: -2% (inactive)

Question: For Nn1nnc2ccccc21, which inhibition is on record?
Answer: -1% (inactive)

Question: Which inhibition does the source give for CCCn1c(=O)c2[nH]c(-c3ccc(S(=O)(=O)O)cc3)nc2n(CCC)c1=O here?
Answer: 0% (inactive)

Question: For C[C@H](O)C(=O)C1=Nc2c(nc(N)[nH]c2=O)NC1, which inhibition is on record?
Answer: -3% (inactive)

Question: For NC1(C(=O)O)CCc2cc(C(=O)O)ccc21 (centres undefined), which inhibition is on record?
Answer: -1% (inactive)

Question: For Nc1nc(Cl)nc2c1ncn2[C@@H]1O[C@H](CO)[C@H](O)C1O (some centres undefined), which inhibition is on record?
Answer: 0% (inactive)

Question: N[C@H](C(=O)O)[C@H](O)C(=O)O was tested. Which inhibition did it give?
Answer: -1% (inactive)

Question: For C=C1C(=O)O[C@@H]2[C@H]3O[C@]3(C)CCC=C(C)CC[C@@H]12, which inhibition is on record?
Answer: -6% (inactive)

Question: For C[C@@H]1C(=O)NC2=Nc3cccc(Cl)c3CN21, which inhibition is on record?
Answer: 0% (inactive)

Question: With CCNC(=O)[C@H]1O[C@@H](n2cnc3c(N)nc(NCCc4ccc(CCC(=O)O)cc4)nc32)C(O)[C@H]1O (some centres undefined) as the compound, how does the inhibition read?
Answer: 0% (inactive)

Question: For Cc1nc(N=Nc2ccc(S(=O)(=O)O)cc2S(=O)(=O)O)c(COP(=O)(O)O)c(C=O)c1O, which inhibition is on record?
Answer: 0% (inactive)

Question: For O=C(Nc1cccc(C(=O)Nc2ccc(S(=O)(=O)O)c3cc(S(=O)(=O)O)cc(S(=O)(=O)O)c23)c1)Nc1cccc(C(=O)Nc2ccc(S(=O)(=O)O)c3cc(S(=O)(=O)O)cc(S(=O)(=O)O)c23)c1, which inhibition is on record?
Answer: 91% (active)

Question: For Nc1nc2[nH]c(=O)cnc2c(=O)[nH]1, which inhibition is on record?
Answer: -5% (inactive)

Question: For N[C@@H](Cc1cnc[nH]1)C(=O)O, which inhibition is on record?
Answer: 0% (inactive)

Question: CC1(C)CCC(NC(=O)[C@@H](N)CCC(=O)O)CC1 was tested. Which inhibition did it give?
Answer: -6% (inactive)

Question: With C#CC(N)CCC(=O)O (centres undefined) as the compound, how does the inhibition read?
Answer: -1% (inactive)

Question: C=CCN1CCc2c(cc(O)c(O)c2Br)[C@@H](c2ccccc2)C1 was tested. Which inhibition did it give?
Answer: -2% (inactive)

Question: With N=C(N)c1ccc(N)cc1 as the compound, how does the inhibition read?
Answer: -2% (inactive)

Question: Which inhibition does the source give for O=C1C2C=CC=CC2=NC(=S)N1CCN1CCC(=C(c2ccc(F)cc2)c2ccc(F)cc2)CC1 (centres undefined) here?
Answer: 1% (inactive)

Question: For N.N.O=C(O)C1(C(=O)O)CCC1.[Pt+2], which inhibition is on record?
Answer: -3% (inactive)

Question: [Li+] was tested. Which inhibition did it give?
Answer: -1% (inactive)

Question: How did the inhibition turn out when COc1cc2c(CCNC(C)=O)c[nH]c2cc1O was run?
Answer: -2% (inactive)

Question: OC1(c2ccc(Cl)cc2)CCN(Cc2c[nH]c3ccccc23)CC1 was tested. Which inhibition did it give?
Answer: -8% (inactive)

Question: N=C(N)c1ccccc1 was tested. Which inhibition did it give?
Answer: -2% (inactive)

Question: Which inhibition does the source give for CC(=O)SCC[N+](C)(C)C here?
Answer: 0% (inactive)

Question: COc1cccc(C(=O)NCCN2CCN(c3ccc(Cl)cc3)CC2)c1 was tested. Which inhibition did it give?
Answer: 0% (inactive)

Question: With OCC1NCC(O)C(O)C1O (centres undefined) as the compound, how does the inhibition read?
Answer: -2% (inactive)

Question: How did the inhibition turn out when C=C/C(C)=C/[C@@]1(C)SC(=O)C(C)=C1O was run?
Answer: -4% (inactive)

Question: With CCCOC(=O)c1c(-c2ccccc2)nc(CC)c(C(=O)SCC)c1CCC as the compound, how does the inhibition read?
Answer: -3% (inactive)

Question: For Oc1ccc(C2CNCc3sccc32)cc1O (centres undefined), which inhibition is on record?
Answer: 5% (inactive)

Question: For Nc1ncnc2c1nc(Sc1ccc(Cl)cc1)n2C1OC2COP(=O)(O)O[C@@H]2[C@@H]1O (some centres undefined), which inhibition is on record?
Answer: -8% (inactive)

Question: Which inhibition does the source give for O=C(O)CCC(C(=O)O)N1C(=O)c2ccccc2C1=O (centres undefined) here?
Answer: -4% (inactive)

Question: For Nc1ncnc2c1nc(Br)n2C1OC2COP(=O)(O)O[C@@H]2C1O (some centres undefined), which inhibition is on record?
Answer: -5% (inactive)

Question: Which inhibition does the source give for Nc1nc(Nc2ccccc2)nc2c1ncn2[C@@H]1O[C@H](CO)[C@H](O)C1O (some centres undefined) here?
Answer: -4% (inactive)

Question: COc1ccc(NC(=O)/C=C/c2ccc(Cl)cc2)cc1 was tested. Which inhibition did it give?
Answer: -2% (inactive)

Question: How did the inhibition turn out when C=CCn1c(=O)c2c(nc(-c3ccc(S(=O)(=O)O)cc3)n2C)n(C)c1=O was run?
Answer: -3% (inactive)

Question: How did the inhibition turn out when N[C@H](CO)C(=O)O was run?
Answer: -3% (inactive)

Question: With N#Cc1cc([N+](=O)[O-])c2sc(C(N)=O)[n+]([O-])c2c1 as the compound, how does the inhibition read?
Answer: -4% (inactive)
